Laboratory results from PubChem BioAssay (NCATS).
Results filed as inconclusive are left out. A call without a number means that no potency is given here. The source made the active and inactive calls. The call rests on the fitted dose curve; in most records, active means well fitted curve in the direction sought with a large enough effect; inconclusive means small, poorly fitted or top-dose-only effect, or another doubt; inactive means no such curve, though single readings can be large; an effect the other way counts as inactive or inconclusive. Peptide text beside a SMILES is read from it.

Legend:
[1] = target: Glutathione peroxidase 1 (Homo sapiens) (UniProt P07203); assay: Primary qHTS Assay for Inhibitors of Recombinant Selenoprotein Glutathione Peroxidase 1 (GPX1) (AID 1845191); further: nearly all actives have a fitted effect of over 65% in size
How it was run: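 GPX1 10 nM, GR 100 nM, GSH 1 mM, NADPH 0.5 mM, CHP 0.5 mM (final). 30-min cpd preincubation, RT. Ex340/Em450 read t=0, t=15 min.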

[2] = target: Phospholipid hydroperoxide glutathione peroxidase GPX4 (Homo sapiens) (UniProt P36969); assay: Primary qHTS Assay for Inhibitors of Recombinant Selenoprotein Glutathione Peroxidase 4 (GPX4) (AID 1845192); further: nearly all actives have a fitted effect of over 65% in size
How it was run: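 qHTS, GR-coupled: GPX4 200 nM + cpd 30 min RT → GSH 1 mM, NADPH 0.5 mM, GR 100 nM → CHP 0.5 mM start; fluor 340/450 at t0 and t15 min; no-enzyme wells as control.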

[3] = Primary fluorescence-based thiol-reactive (MSTI) qHTS assay for identification of artifact compounds. (AID 1845221);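 further: thiol-reactive compounds lower the probe fluorescence signal; nearly all actives have a fitted effect of over 65% in size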
How it was run: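 Thiol-reactive compounds detected by quenching of 4 uM MSTI fluorescence (525/598 nm) after 1 h room-temperature dark incubation in PBS pH 7.4, 2% DMSO. qHTS titration; percent inhibition Hill-fitted against Acetyl-MSTI/MSTI controls.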

[4] = Primary redox qHTS assay for identification of artifact compounds. (AID 1845223)
How it was run: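 Redox-cycling detection via DTT (250 uM final) oxidation coupled to Amplex Red (25 uM)/HRP (250 mU/mL) in HBSS. 15 min preincubation plus 30 min after DTT, room temperature. Ex/Em 525/598 nm; 4-parameter Hill fit against DMSO and 10 uM DA3003.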

[5] = Quantitative High-Throughput drug screen in 47 multiple myeloma cell lines against the NCATS MIPE library collection: FR4_PLB cell viability assay (AID 1918924; further: nearly all actives have a fitted effect of over 35% in size; further: potency means the concentration at half of the fitted maximal effect)
How it was run: (§1)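 qHTS of the MIPE 4.0 collection: 500 myeloma cells/well, 48 h drug exposure at 37C in 5% CO2, then CellTiter-Glo for 5 min at room temperature before luminescence reading.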

[6] = Quantitative High-Throughput drug screen in 47 multiple myeloma cell lines against the NCATS MIPE library collection: EJM_DSMZ cell viability assay (AID 1918926; further: nearly all actives have a fitted effect of over 30% in size; further: potency means the concentration at half of the fitted maximal effect)
How it was run: (§2)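 Primary qHTS used for cherry-picking: cells at 500/well, library compounds for 48 h (37C, 5% CO2), luminescent ATP assay.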

[7] = Quantitative High-Throughput drug screen in 47 multiple myeloma cell lines against the NCATS MIPE library collection: ARP1_JJKsccF8 cell viability assay (AID 1918928; further: nearly all actives have a fitted effect of over 40% in size; further: potency means the concentration at half of the fitted maximal effect)
How it was run: (§3)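 500 cells/well; MIPE 4.0 library pinned in; 48 h, 37 °C, 5% CO2; CellTiter-Glo ATP luminescence. Controls: DMSO = 100% viability, medium only = 0%.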

[8] = Quantitative High-Throughput drug screen in 47 multiple myeloma cell lines against the NCATS MIPE library collection: KHM11_PLB cell viability assay (AID 1918962); further: nearly all actives have a fitted effect of over 35% in size; further: potency means the concentration at half of the fitted maximal effect
How it was run: as §1

[9] = Quantitative High-Throughput drug screen in 47 multiple myeloma cell lines against the NCATS MIPE library collection: JIM3_ECACC cell viability assay (AID 1918963; further: nearly all actives have a fitted effect of over 35% in size; further: potency means the concentration at half of the fitted maximal effect)
How it was run: as §1

[10] = Quantitative High-Throughput drug screen in 47 multiple myeloma cell lines against the NCATS MIPE library collection: ARD_JJKsccE7 cell viability assay (AID 1918929; further: potency means the concentration at half of the fitted maximal effect)
How it was run: as §2

[11] = Quantitative High-Throughput drug screen in 47 multiple myeloma cell lines against the NCATS MIPE library collection: KMM1_JCRB cell viability assay (AID 1918960); further: nearly all actives have a fitted effect of over 30% in size; further: potency means the concentration at half of the fitted maximal effect
How it was run: as §3

[12] = Quantitative High-Throughput drug screen in 47 multiple myeloma cell lines against the NCATS MIPE library collection: JJN3_DSMZ cell viability assay (AID 1918966; further: nearly all actives have a fitted effect of over 50% in size; further: potency means the concentration at half of the fitted maximal effect)
How it was run: as §2

[13] = Quantitative High-Throughput drug screen in 47 multiple myeloma cell lines against the NCATS MIPE library collection: Delta47_JCRB cell viability assay (AID 1918925; further: nearly all actives have a fitted effect of over 45% in size; further: potency means the concentration at half of the fitted maximal effect)
How it was run: as §2

[14] = Quantitative High-Throughput drug screen in 47 multiple myeloma cell lines against the NCATS MIPE library collection: AMO1_DSMZ cell viability assay (AID 1918927; further: nearly all actives have a fitted effect of over 30% in size; further: potency means the concentration at half of the fitted maximal effect)
How it was run: as §2

[15] = Quantitative High-Throughput drug screen in 47 multiple myeloma cell lines against the NCATS MIPE library collection: INA6_PLB cell viability assay (AID 1918965; further: nearly all actives have a fitted effect of over 55% in size; further: potency means the concentration at half of the fitted maximal effect)
How it was run: (§4)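 Luminescent ATP measurement with CellTiter-Glo gives viability, scaled between DMSO-only wells (100%) and media-only wells (0%). Cells, 500 per well, faced library compounds for 48 hours at 37C.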

[16] = Quantitative High-Throughput drug screen in 47 multiple myeloma cell lines against the NCATS MIPE library collection: Karpas620_DSMZ cell viability assay (AID 1918959); further: nearly all actives have a fitted effect of over 30% in size; further: potency means the concentration at half of the fitted maximal effect
How it was run: as §1

[17] = Quantitative High-Throughput drug screen in 47 multiple myeloma cell lines against the NCATS MIPE library collection: JIM1_ECACC cell viability assay (AID 1918964; further: potency means the concentration at half of the fitted maximal effect)
How it was run: as §2

[18] = Quantitative High-Throughput drug screen in 47 multiple myeloma cell lines against the NCATS MIPE library collection: H1112_PLB cell viability assay (AID 1918967; further: nearly all actives have a fitted effect of over 30% in size; further: potency means the concentration at half of the fitted maximal effect)
How it was run: as §2

[19] = Quantitative High-Throughput drug screen in 47 multiple myeloma cell lines against the NCATS MIPE library collection: Karpas25_ECACC cell viability assay (AID 1918968; further: nearly all actives have a fitted effect of over 35% in size; further: potency means the concentration at half of the fitted maximal effect)
How it was run: as §2

[20] = Quantitative High-Throughput drug screen in 47 multiple myeloma cell lines against the NCATS MIPE library collection: Karpas417_ECACC cell viability assay (AID 1918961); conditions: Karpas417 myeloma viability, CellTiter-Glo ATP luminescence, 48 h; viability (% of DMSO): at 45.8 µM (top of the series); further: potency means the concentration at half of the fitted maximal effect
How it was run: as §4

Chain of Glutathione peroxidase 1 (Homo sapiens) (P07203 whole entry, looked up): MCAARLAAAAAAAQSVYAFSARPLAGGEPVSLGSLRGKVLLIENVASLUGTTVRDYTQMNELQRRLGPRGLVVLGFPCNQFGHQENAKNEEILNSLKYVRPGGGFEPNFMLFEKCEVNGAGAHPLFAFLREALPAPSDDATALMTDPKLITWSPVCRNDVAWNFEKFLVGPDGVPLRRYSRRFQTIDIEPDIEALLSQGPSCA
Chain of Phospholipid hydroperoxide glutathione peroxidase GPX4 (Homo sapiens) (P36969 whole entry, looked up): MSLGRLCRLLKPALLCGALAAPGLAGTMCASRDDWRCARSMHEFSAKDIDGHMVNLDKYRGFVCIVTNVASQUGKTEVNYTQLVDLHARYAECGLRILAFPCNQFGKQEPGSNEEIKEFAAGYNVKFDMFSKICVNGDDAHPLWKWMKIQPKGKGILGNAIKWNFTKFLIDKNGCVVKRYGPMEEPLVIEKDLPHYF

Row | Compound | Potency [1] | Potency [2] | Potency [3] | outcome [4] | Potency [5] | Potency [6] | Potency [7] | Potency [8] | Potency [9] | Potency [10] | Potency [11] | Potency [12] | Potency [13] | Potency [14] | Potency [15] | Potency [16] | Potency [17] | Potency [18] | Potency [19] | Potency [20]
1 | CC(=O)O[C@H]1C(=O)[C@@]2(C)C([C@H](OC(=O)c3ccccc3)[C@]3(O)C[C@H](OC(=O)[C@H](O)[C@@H](NC(=O)c4ccccc4)c4ccccc4)C(C)=C1C3(C)C)[C@]1(OC(C)=O)CO[C@@H]1C[C@@H]2O (stereo partly specified) | inactive | inactive | inactive | inactive | inactive | inactive | inactive | inactive | inactive |  |  |  |  |  |  |  |  |  |  | 
2 | Cc1nccn1CC1CCc2c(c3ccccc3n2C)C1=O (stereo unspecified) | inactive | inactive | inactive | inactive | inactive | inactive |  |  |  | inactive | inactive | inactive |  |  |  |  |  |  |  | 
3 | COc1ccccc1N1CCN(CCN(C(=O)C2CCCCC2)c2ccccn2)CC1 | inactive | inactive | inactive |  | inactive | inactive | inactive |  | inactive | 1.18 µM (active) |  |  | 10.5 µM (active) | 2.96 µM (active) | 3.72 µM (active) |  |  |  |  | 
4 | CC(=O)Nc1ccc(O)cc1 | inactive | inactive |  |  |  |  |  |  |  |  |  |  |  |  |  |  |  |  |  | 
5 | COc1ccc2cc([C@H](C)C(=O)O)ccc2c1 | inactive | inactive |  | inactive | inactive | inactive | inactive | 29.6 µM (active) |  | inactive | inactive |  |  | inactive |  | inactive | inactive | inactive | 20.9 µM (active) | 
6 | Cc1nc(-c2ccc(OCC(C)C)c(C#N)c2)sc1C(=O)O | inactive | inactive |  |  | inactive | inactive | inactive |  | inactive | inactive | inactive |  | inactive | inactive |  |  | inactive | inactive |  | 
7 | Cc1ccc(NC(=O)c2ccc(CN3CCN(C)CC3)cc2)cc1Nc1nccc(-c2cccnc2)n1 | inactive | inactive | inactive | inactive |  |  |  |  |  |  |  |  |  |  |  |  |  | inactive | 23.5 µM (active) | 
8 | O=C(O)c1cccnc1Nc1cccc(C(F)(F)F)c1 | inactive | inactive |  |  | inactive | inactive | inactive |  | inactive | inactive | inactive |  | inactive | inactive | inactive | inactive |  | inactive |  | 
9 | Cc1ccc(Nc2nccc(N(C)c3ccc4c(C)n(C)nc4c3)n2)cc1S(N)(=O)=O | inactive | inactive | inactive | inactive | 20.9 µM (active) | 14.8 µM (active) |  |  |  | 16.6 µM (active) | 14.8 µM (active) | 20.9 µM (active) | 16.6 µM (active) | 10.5 µM (active) |  |  |  | 16.6 µM (active) | 16.6 µM (active) | 
10 | COC(=O)[C@H](Cc1ccccc1)NC(=O)[C@@H](N)CC(=O)O (H-Asp-Phe-OMe) | inactive | inactive |  |  | inactive | inactive | inactive | inactive | inactive | inactive | inactive |  | inactive | inactive | inactive | inactive | inactive | inactive | inactive | 
11 | CC(=O)NC[C@H]1CN(c2ccc(N3CCOCC3)c(F)c2)C(=O)O1 | inactive | inactive | inactive | inactive | inactive | inactive | 18.7 µM (active) |  | inactive | inactive | inactive |  |  | inactive |  | inactive |  | inactive |  | 
12 | COc1cc(Nc2c(C#N)cnc3cc(OCCCN4CCN(C)CC4)c(OC)cc23)c(Cl)cc1Cl | inactive | inactive | inactive | inactive | 23.5 µM (active) | 23.5 µM (active) | 18.7 µM (active) | 5.26 µM (active) | 18.7 µM (active) |  |  | 18.7 µM (active) | 3.72 µM (active) | 8.33 µM (active) | 0.418 µM (active) | 11.8 µM (active) |  | 9.35 µM (active) | 1.05 µM (active) | 
13 | Clc1ccc(C(Cn2ccnc2)OCc2c(Cl)cccc2Cl)c(Cl)c1 (stereo unspecified) | inactive | inactive | inactive | inactive |  |  | 23.5 µM (active) |  |  | 16.6 µM (active) | 18.7 µM (active) | 23.5 µM (active) |  | 20.9 µM (active) | 29.6 µM (active) | 18.7 µM (active) | 23.5 µM (active) |  |  | 16.6 µM (active)
14 | CN(C)C(=O)[C@H](O)[C@H](Cc1ccccc1)NC(=O)c1cc2cc(Cl)ccc2[nH]1 | inactive | inactive | inactive | inactive |  |  | 16.6 µM (active) | inactive |  | 16.6 µM (active) |  | 1.66 µM (active) |  | 6.62 µM (active) | 0.833 µM (active) |  |  |  |  | 
15 | O=C(NOCC1CC1)c1ccc(F)c(F)c1Nc1ccc(I)cc1Cl | inactive | inactive | inactive | inactive | 23.5 µM (active) |  |  | 0.0235 µM (active) | 6.62 µM (active) | 11.8 µM (active) | 6.62 µM (active) | 20.9 µM (active) | 20.9 µM (active) | 6.62 µM (active) | 9.35 µM (active) | 0.372 µM (active) | 9.35 µM (active) |  |  | 
16 | c1cnc2cc3c(cc2n1)C1CNCC3C1 | inactive | inactive |  | inactive | inactive | inactive | inactive | inactive | inactive | inactive | inactive |  |  | inactive |  | inactive | inactive |  | inactive | inactive
17 | CN(C)CCCC1(c2ccc(F)cc2)OCc2cc(C#N)ccc21 (stereo unspecified) | inactive | inactive | inactive | inactive | inactive |  | inactive | inactive | inactive | inactive | inactive |  |  | inactive |  | inactive |  | 8.33 µM (active) | inactive | 
